Screening data deposited in PubChem BioAssay by several laboratories.
A selection: hits, their analogues and other compounds. The true share with any hit is near 1.4%.
PrPC surface inh – inhibitors of human cell surface prion protein PrPC. inhibition, % at 13.8 µM. AID 720596. hit rate 0.43% among 370,000. P04156. TR-FRET read-out; in the data active means inhibition above about 24%; further: 0% = median of the test wells and 100% = reference compound wells
RecA splice inh – Mtb RecA intein splicing inhibition | P9WHJ3 | cell-free RecA intein splicing, fluorescence | inhibition, % (test concentration not listed) | hit rate 0.75% among 290,000; in the data active means inhibition above about 30%;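 further: 0% = vehicle wells and 100% = reference inhibitor control wells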
Target sequence (P9WHJ3 whole entry, looked up, canonical isoform): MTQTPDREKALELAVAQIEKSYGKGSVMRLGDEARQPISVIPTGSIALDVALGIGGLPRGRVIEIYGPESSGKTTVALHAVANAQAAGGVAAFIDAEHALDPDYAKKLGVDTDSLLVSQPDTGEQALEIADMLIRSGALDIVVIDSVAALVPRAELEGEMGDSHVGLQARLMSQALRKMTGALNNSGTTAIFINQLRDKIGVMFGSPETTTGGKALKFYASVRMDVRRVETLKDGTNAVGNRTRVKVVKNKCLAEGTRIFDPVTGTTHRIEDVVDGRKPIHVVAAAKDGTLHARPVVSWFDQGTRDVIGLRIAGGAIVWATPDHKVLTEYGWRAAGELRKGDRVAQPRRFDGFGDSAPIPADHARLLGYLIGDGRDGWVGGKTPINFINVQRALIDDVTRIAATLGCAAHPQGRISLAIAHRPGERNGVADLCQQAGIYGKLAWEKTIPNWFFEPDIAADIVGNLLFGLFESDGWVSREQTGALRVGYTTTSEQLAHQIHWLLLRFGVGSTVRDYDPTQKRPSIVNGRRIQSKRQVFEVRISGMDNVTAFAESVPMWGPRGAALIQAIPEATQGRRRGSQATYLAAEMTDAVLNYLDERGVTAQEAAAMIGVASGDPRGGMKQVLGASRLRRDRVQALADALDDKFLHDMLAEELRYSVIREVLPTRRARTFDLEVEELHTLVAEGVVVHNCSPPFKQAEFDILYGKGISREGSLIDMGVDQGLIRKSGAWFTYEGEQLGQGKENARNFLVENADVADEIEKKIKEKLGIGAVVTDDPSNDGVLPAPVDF
PrP 5UTR inh – inhibition of PrP 5' UTR reporter expression | cell-based PrP 5' UTR mRNA reporter, plate reader | inhibition, % (no concentration beside the values) | AID 488862 | hit rate 0.35% among 340,000; in the data active means inhibition above about 52%; further: 0 = median of the neutral control wells
3CLpro inhibitor – SARS-CoV 3CLpro protease inhibition; P0C6X7; recombinant SARS-CoV 3CLpro, quenched FRET peptide cleavage; inhibition, % at 6 µM; hit rate 0.14% among 290,000; in the data active means inhibition above about 12%
Mtb hypoxia inh – reduces hypoxia-regulated biosensor signal in M. tuberculosis; hit rate 0.1% among 300,000; fluorescence inhibition, % (test concentration not listed); M. tuberculosis hypoxia-regulated fluorescent reporter, fluorescence; in the data active means fluorescence inhibition mostly above about 23%, no sharp cut-off; inactive means mostly below about 17%
BJeLR viability – kills HRASV12-expressing BJeLR cells; BJeLR (HRASV12) viability, CellTiter-Glo ATP luminescence, 48 h; inhibition, % (concentration not given with the values); hit rate 0.17% among 300,000; AID 1554; in the data active means inhibition above about 50%
The depositor's hits bear a star; · = no result shown.

SMILES	PrPC surface inh	RecA splice inh	PrP 5UTR inh	3CLpro inhibitor	Mtb hypoxia inh	BJeLR viability
Cc1nn(-c2ccccc2)c2c1C(c1ccc([N+](=O)[O-])cc1)C(C#N)=C(N)O2 (stereo not given)	-13.8	-2.4	-15.4	2.5	5.9	6.8
Cc1ccc(N(C(=O)CNC(=O)c2ccco2)C(C(=O)NC2CCCCC2)c2cccnc2)cc1C (stereo not given)	-0.1	-0.8	-4.7	1.3	4.3	4.9
CCCCCOc1ccc(Br)cc1/C(C)=N/NC1=NCCN1	16.2	19.7	-40.4	-0.4	·	81.0*
C/C(C=NNC(=O)CSc1n[nH]c(=O)[nH]c1=O)=C\c1ccccc1	·	·	·	·	12.5	·
O=C(Nc1ccccc1)C1=CC(c2ccc3c(c2)OCO3)CC(OCCCCO)O1 (stereo not given)	·	·	·	·	7.6	·
O=c1cnn(Cc2ccc(F)cc2)c2ccccc12	-25.6	-2.3	-19.6	-2.1	2.1	4.8
Cc1[nH]nc2c1C(c1cc(Br)cs1)C(C#N)=C(N)O2 (stereo not given)	-3.5	53.1*	0.2	-1.3	10.9	21.3
CCN(CC)CCOc1ncnc2c1oc1ccccc12	-3.3	0.0	-49.9	0.5	8.0	7.1
O=C1NC(=O)N(c2ccc3c(c2)OCO3)C(=O)C1=Cc1ccc(N2CCCC2)o1	·	·	·	·	40.1*	·
O=C(O)CN1C(=O)/C(=C\c2ccccc2OCc2ccc(Cl)cc2Cl)SC1=S	2.2	8.1	14.9	-1.1	-0.7	6.2
Cn1c2ccccc2c2cc(C(=O)NNC(=O)CCl)sc21	1.9	32.7*	-13.4	0.2	-3.9	3.4
COc1ccc(C2C(C#N)=C(N)Oc3cc(C)n(CCN4CCOCC4)c(=O)c32)cc1OC (stereo not given)	-9.8	-1.5	-10.0	-10.1	8.6	2.0
CCCCCCCOC(=O)c1ccc(OC(=O)c2cccnc2)cc1	-5.2	63.8*	-26.2	1.7	4.9	-1.3
Oc1cnn(-c2ccccc2)c1	5.8	63.5*	8.6	-2.0	·	9.5
O=C(CC(=O)NN=Cc1ccc(F)cc1)NN=Cc1ccc(F)cc1	·	·	·	·	-7.4	·
CCOc1ccc(/C=C2\SC(=S)N(CCCC(=O)NCCCN3CCOCC3)C2=O)cc1	-4.4	·	80.8*	1.8	-7.0	-13.5
CCCCCCCCCCn1c2c(c(=N)c3c1CCC3)CCC2	48.1*	31.7*	4.9	0.1	13.2	56.2*
CC(C)[C@H]1C(=O)N2CCC[C@H]2[C@]2(O)O[C@](NC(=O)[C@@H]3C=C4c5cccc6[nH]cc(c56)C[C@H]4N(C)C3)(C(C)C)C(=O)N12	·	34.6*	1.6	-4.6	·	·
C[C@@]12C(=O)N(CCO)CC(=O)N1C(C=Cc1ccccc1)C1C(=O)N(c3ccccc3)C(=O)C12 (stereo not given in full)	·	·	·	·	5.2	·
CC(=O)Nc1cccc(NC(C)=O)n1	6.7	-0.8	-8.1	2.9	·	-2.2
Cc1ccc(NC(=O)N2CCc3ccccc32)cc1	7.0	0.6	-40.8	-0.1	14.4	3.5
C=C(C)CNC(=S)N=Nc1c(O)[nH]c2ccc([N+](=O)[O-])cc12	1.2	32.7*	-4.8	0.8	6.4	7.4
COc1ccc(C(C)=NNC(=O)CNC(=O)COc2ccccc2)c(OC)c1	·	·	·	·	-2.7	·
COc1cc(C2C(C#N)=C(N)Oc3c2c(-c2ccccc2)nn3-c2ccccc2)cc(OC)c1OC (stereo not given)	-4.6	69.6*	-20.1	2.5	-3.8	3.4
CCOc1cc(C2C(C#N)=C(N)Oc3n[nH]c(CC)c32)ccc1OCCN1CCOCC1 (stereo not given)	-6.1	50.3*	-16.5	1.9	·	-3.2
SMILES	PrPC surface inh	RecA splice inh	PrP 5UTR inh	3CLpro inhibitor	Mtb hypoxia inh	BJeLR viability
Oc1[nH]c(N=C2N=c3ccccc3=N2)c2ccccc12	20.3	16.2	-70.8	-0.1	19.6	53.5*
C[C@@]12C(=O)N(CC3CCCO3)CC(=O)N1C1c3ccccc3OCC1C2c1ccccc1 (stereo not given in full)	·	·	·	·	4.4	·
CCC1(O)C(=O)OCc2c1cc1n(c2=O)Cc2cc3cc(O)ccc3nc2-1 (stereo not given)	-15.7	·	22.7	·	·	·
CC1CC(=NNC(N)=S)c2cc(Cl)ccc2S1 (stereo not given)	·	·	·	·	-6.3	·
O=C(NN=Cc1cccc([N+](=O)[O-])c1)c1ccncc1	·	·	·	·	9.7	·
C[C@@]12C(=O)Nc3ccccc3C(=O)N1C1c3cc(Cl)ccc3OCC1C2c1ccccc1 (stereo not given in full)	·	·	·	·	-2.7	·
CC(C)CC1NC(=O)C(Cc2ccc(O)cc2)NC(=O)c2cc([N+](=O)[O-])cc(I)c2NCCCC(C(N)=O)NC1=O (stereo not given)	·	·	·	·	12.3	·
Cc1ccc(NC(=O)/C=C/c2ccc([N+](=O)[O-])s2)cc1	0.3	0.3	-44.8	-0.2	·	58.6*
Cc1ccc(N2C(=O)c3cccc4c([N+](=O)[O-])ccc(c34)C2=O)c2cccnc12	-2.0	-4.2	36.8	-4.0	3.6	51.9*
CCC(=Nc1ccccc1O)C1=C(O)CC(c2ccccc2)CC1=O (stereo not given)	-9.7	3.0	-4.2	2.2	70.4*	2.5
CCOC(=O)c1cnc(N)nc1-c1ccccc1	-2.0	·	-20.3	·	5.6	·
Clc1cc2cccnc2c2ncccc12	16.1	·	-9.0	·	66.6	·
Cc1ccc2nsnc2c1NS(=O)(=O)c1c(C)ccc2nsnc12	-10.6	36.4*	-20.2	-1.8	2.4	-0.5
NC(=O)C1CC2(CC(c3cccc(NC(=O)C4CCC(=O)N4)c3)=NO2)CN1C(=O)c1ccccc1C(=O)c1ccccc1 (stereo not given)	·	·	·	·	2.7	·
CC(=O)Nc1cccc(NC(=O)CSc2ncc(C(=O)Nc3ccc(F)cc3)c(=O)n2C)c1	-3.0	2.8	-20.4	·	10.3	-2.5
COc1ccc(CCNC(=O)c2cc(Cl)nc3ccccc23)cc1	-3.0	-1.4	-25.0	-3.0	6.4	-4.9
CN1CCN(C(=O)C2=CC(c3ccc(Br)cc3)CC(OCc3ccc(CO)cc3)O2)CC1 (stereo not given)	·	·	·	·	5.8	·
COc1ccc(/C=C/c2cc(-c3ccc(C)cc3)o[n+]2C)cc1	-3.6	1.4	-0.6	0.1	·	63.0*
Cc1ccccc1Nc1nc(-c2sc(NC(=O)c3ccc([N+](=O)[O-])cc3)nc2C)cs1	·	2.4	·	1.1	·	0.3
CCOP(=O)(Oc1ccccc1)c1c([N+](=O)[O-])cc(C(F)(F)F)cc1[N+](=O)[O-] (stereo not given)	-3.5	9.8	-23.7	-1.2	41.8*	-14.4
COc1cccc(NC(=O)Nc2cccn(Cc3ccccc3)c2=O)c1	7.8	3.4	16.4	0.5	12.2	0.1
N#Cc1ccc(OCC(=O)N2CCN(S(=O)(=O)c3ccc(Cl)s3)CC2)cc1	-3.7	·	-30.2	·	27.2*	·
CC1(C)N=C(SCC(=O)Nc2ccc(Cl)cc2)C(c2ccc(Cl)cc2)=N1	13.9	44.4*	-39.0	7.6	20.2	3.3
